# From PubChem BioAssay
# Active and inactive are the calls of the source. Cut-off read from the data, not from the text of the source, unless noted: active = inhibition above about 80%; inactive = the rest.
# Key:
# [1] = growth inhibition, single agent or in combination, cell-based, chromothripsis tumors, cisplatin or BGB combos (AID 1671449); conditions: LFS_MB_P medulloblastoma cells;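 note: cells exposed for 96 hours; 0% = vehicle DMSO and 100% = killing by high DMSO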
# [2] = growth inhibition, single agent and combos, cell-based, chromothripsis tumors, cisplatin or BGB combos (AID 1671450); conditions: HDN33 neuroblastoma cells, stronger effect = higher value;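 note: cells exposed to compound for four days; 0% = vehicle DMSO and 100% = cell killing by high DMSO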
# [3] = growth inhibition, single agents and combos, ICB984, cell-based, cisplatin or BGB combos, synergistic combos for chromothripsis tumors (AID 1671451; call rule not given here;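 note: cells exposed for 96 hours before readout; 0% = vehicle DMSO and 100% = killing by high DMSO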); conditions: ICB984 medulloblastoma cells, drug combinations, stronger effect = higher value
# [4] = growth inhibition, single agents and combos, LFS_MB_1R, cell-based, cisplatin or BGB combos, synergistic combos for chromothripsis tumors (AID 1671452); conditions: LFS_MB_1R medulloblastoma cells, stronger effect = higher value;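 note: cells exposed for 96 hours before readout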
# [5] = growth inhibition, single agents and combos, HTB85, cell-based, BGB or cisplatin IC20 combos, synergistic combos for chromothripsis tumors (AID 1671453); conditions: HTB85 osteosarcoma cells, drug combinations, stronger effect = higher value;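 note: cells exposed for 96 hours before readout; 0% = vehicle DMSO and 100% = high DMSO killing control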
# [6] = growth inhibition, single agents and combos, CRL2098, cell-based, BGB or cisplatin IC20 combos, synergistic combos for chromothripsis tumors (AID 1671454); conditions: CRL2098 osteosarcoma cells, drug combinations, stronger effect = higher value;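 note: cells exposed for 96 h before readout; 0% = vehicle DMSO and 100% = killing by high DMSO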
# [7] = growth inhibition, single agents and combos, HD-MB03, cell-based, BGB or cisplatin IC20 combos, synergistic combos for chromothripsis tumors (AID 1671455; in the data active = inhibition above about 83%;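 note: 0% = vehicle DMSO and 100% = high DMSO as cytotoxic control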); conditions: HD-MB03 medulloblastoma cells, stronger effect = higher value
# [8] = growth inhibition, single agents and combos, UWB1.289, cell-based, BGB or cisplatin combos, synergistic combos for chromothripsis tumors (AID 1671456); conditions: UWB1.289 ovarian carcinoma cells, stronger effect = higher value;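 note: cells exposed to compound for four days; 0% = vehicle DMSO and 100% = killing by high DMSO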
# [9] = growth inhibition, single agents and combos, LFS_MB_2R, cell-based, cisplatin combos, synergistic combos for chromothripsis tumors (AID 1671457); conditions: LFS_MB_2R medulloblastoma cells, stronger effect = higher value;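 note: cells exposed to compound for four days before readout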
# [10] = growth inhibition, MDA-MB-436, cell-based, BGB or cisplatin combos, synergistic combos for chromothripsis tumors (AID 1671458; call rule not given here;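 note: cells exposed for 96 hours; 0% = vehicle DMSO and 100% = killing by high DMSO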); conditions: MDA-MB-436 breast carcinoma growth inhibition, drug combinations, stronger effect = higher value
# [11] = UWB1.289_BRCA1 ovarian cancer growth, cell-based, BGB or cisplatin combinations (AID 1671459); conditions: UWB1.289 BRCA1 ovarian carcinoma, drug combinations, stronger effect = higher value
# [12] = drug combination toxicity in non-malignant astrocytes – cell-based, BGB or cisplatin IC20 combos, cytotoxicity control for chromothriptic childhood tumor combination screen (AID 1671460); conditions: Human astrocytes, viability inhibition, drug combinations, at 0.5 µM, stronger effect = higher value;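 note: cells exposed to compounds for 96 hours before viability readout; 0% = vehicle and 100% = killing control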
# [13] = BT084 cell growth, single and combined drugs, ICGC_MB145, cisplatin and BGB IC40 combos (AID 1671461); conditions: BT084 medulloblastoma cells, drug combinations, stronger effect = higher value;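 note: cells exposed to drugs for 96 hours; 0% = vehicle DMSO and 100% = high DMSO full killing control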
# [14] = RCMB18 cell growth, single agent and combined, cisplatin and BGB IC40 combos (AID 1671462); conditions: RCMB18 medulloblastoma cells, stronger effect = higher value;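 note: cells exposed to compound for four days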
# [15] = CRL1545 cell growth, single agent and combined, cisplatin and BGB IC20 combos (AID 1671464); conditions: CRL1545 osteosarcoma cells, stronger effect = higher value;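 note: cells exposed to compound for 96 hours before readout; 0% = vehicle DMSO and 100% = high DMSO killing control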
# [16] = at 0.5 µM, stronger effect = higher value
# [17] = measured here: combination with BGB IC20, at 0.005 µM
# [18] = measured here: combination with BGB IC40, at 0.005 µM
# [19] = measured here: combination with BGB IC40, at 0.05 µM
# [20] = measured here: combination with cisplatin, at 0.5 µM, stronger effect = higher value
# [21] = measured here: combination with cisplatin, at 5 µM, stronger effect = higher value
# [22] = measured here: with BGB IC20 combination, at 0.5 µM
# [23] = measured here: with cisplatin IC20 combination, at 0.5 µM
# [24] = measured here: 5 uM single agent, at 5 µM
# [25] = measured here: combination with cisplatin, at 0.5 µM
# [26] = measured here: combination with cisplatin, at 5 µM
# [27] = measured here: with BGB IC20, at 0.5 µM
# [28] = measured here: with BGB IC20, at 5 µM
# [29] = measured here: with cisplatin IC20, at 0.5 µM
# [30] = measured here: with cisplatin IC20, at 5 µM
# [31] = measured here: combination with BGB at IC20, at 0.5 µM
# [32] = measured here: combination with cisplatin at IC20, at 0.5 µM
# [33] = measured here: combo with BGB at IC20, at 0.5 µM
# [34] = measured here: combo with cisplatin at IC20, at 0.5 µM
# [35] = measured here: inhibition with BGB combination, at 0.05 µM
# [36] = measured here: inhibition with cisplatin combination, at 0.05 µM
# [37] = measured here: BGB combination, at 0.5 µM
# [38] = measured here: BGB combination, at 5 µM
# [39] = measured here: cisplatin combination, at 0.5 µM
# [40] = measured here: cisplatin combination, at 5 µM
# [41] = BGB combination, concentration series, at 5 µM
# [42] = cisplatin combination, concentration series, at 5 µM
# [43] = measured here: combo with BGB IC20
# [44] = measured here: combo with cisplatin IC20
# [45] = cisplatin combination, at 0.5 µM
# [46] = measured here: BGB IC40 combination 0.05 uM, at 0.05 µM
# [47] = measured here: BGB IC40 combination, at 0.05 µM
structure (smiles),measurement,setting,value
C#CCC(CCCCCC)C(=O)O (stereo unspecified),inhibition,[1]; [16],5.69% (inactive)
same,inhibition,[1]; [17],3.1%
same,inhibition,[1]; [18],30.2%
same,inhibition,[1]; [19],36.1%
same,inhibition,[1]; [20],3.27%
same,inhibition,[1]; [21],-9.45%
same,inhibition,"[2]; BGB combo, at 5 µM",13.8%
same,inhibition,[2]; at 0.5 µM,8.32% (inactive)
same,inhibition,"[2]; cisplatin combo, at 5 µM",-0.039%
same,inhibition,[2]; [22],10.2%
same,inhibition,[2]; [23],-1.96%
same,inhibition,"[2]; single agent, at 5 µM",-0.563%
same,inhibition,"[3]; BGB IC20 combo, at 0.005 µM",-2.69%
same,inhibition,"[3]; BGB IC40 combo, at 0.005 µM",-16%
same,inhibition,"[3]; BGB IC40 combo, at 0.05 µM",-11.6%
same,inhibition,[3]; at 0.5 µM,-6.37% (inactive)
same,inhibition,"[3]; cisplatin combo, at 0.05 µM",-16%
same,inhibition,"[3]; cisplatin combo, at 0.5 µM",-14.1%
same,inhibition,"[3]; cisplatin combo, at 5 µM",-27.6%
same,inhibition,[3]; [24],-4.43%
same,inhibition,[4]; at 0.5 µM,3.82% (inactive)
same,inhibition,[4]; [19],-10%
same,inhibition,[4]; [25],-6.41%
same,inhibition,[4]; [26],2.32%
same,inhibition,[5]; at 0.5 µM,6.28% (inactive)
same,inhibition,[5]; [27],4.58%
same,inhibition,[5]; [28],-11%
same,inhibition,[5]; [29],-9.52%
same,inhibition,[5]; [30],-7.57%
same,inhibition,"[5]; single agent, at 5 µM",22.7%
same,inhibition,[6]; at 0.5 µM,2.92% (inactive)
same,inhibition,[6]; [31],26.1%
same,inhibition,[6]; [32],6.9%
same,inhibition,[7]; at 0.5 µM,3.15% (inactive)
same,inhibition,[7]; [33],0.099%
same,inhibition,[7]; [34],2.13%
same,inhibition,[8]; at 0.5 µM,4.47% (inactive)
same,inhibition,[8]; [35],5.84%
same,inhibition,[8]; [36],2.18%
same,inhibition,[9]; at 0.5 µM,-4.49% (inactive)
same,inhibition,[9]; [25],5.98%
same,inhibition,[9]; [26],6.31%
same,inhibition,[10]; at 0.5 µM,-1.28% (inactive)
same,inhibition,[10]; [37],-4.71%
same,inhibition,[10]; [38],-7.63%
same,inhibition,[10]; [39],-0.109%
same,inhibition,[10]; [40],-1.88%
same,inhibition,[11]; [41],-4.85%
same,inhibition,[11]; at 0.5 µM,3.74% (inactive)
same,inhibition,[11]; [42],16.5%
same,inhibition,[12],6.72% (inactive)
same,inhibition,[12]; [43],20.5%
same,inhibition,[12]; [44],9.45%
same,inhibition,[13]; at 0.5 µM,8.59% (inactive)
same,inhibition,[13]; [45],9.78%
same,inhibition,"[13]; cisplatin combination, at 5 µM",1.82%
same,inhibition,[13]; [46],2.2%
same,inhibition,"[13]; single agent, at 5 µM",14.4%
same,inhibition,[14]; at 0.5 µM,-5.37% (inactive)
same,inhibition,"[14]; cisplatin combo, at 5 µM",23.5%
same,inhibition,[14]; [47],5.44%
same,inhibition,[14]; [25],22%
same,inhibition,"[14]; single agent, at 5 µM",-15.4%
same,inhibition,[15]; at 0.5 µM,-23% (inactive)
same,inhibition,[15]; [22],-43.7%
same,inhibition,[15]; [23],-12.7%
same,inhibition,"[15]; single agent, at 0.05 µM",0.433%
same,inhibition,"[15]; single agent, at 5 µM",16.3%
Cn1cc(-c2cnn3c(N)c(Br)c([C@H]4CCCNC4)nc23)cn1,inhibition,[1]; [16],20.2% (inactive)
same,inhibition,[1]; [17],-7.68%
same,inhibition,[1]; [18],93.8%
same,inhibition,[1]; [19],11.8%
same,inhibition,[1]; [20],10.2%
same,inhibition,[1]; [21],-24.2%
same,inhibition,"[2]; BGB combo, at 5 µM",73.2%
same,inhibition,[2]; at 0.5 µM,22.3% (inactive)
same,inhibition,"[2]; cisplatin combo, at 5 µM",83.7%
same,inhibition,[2]; [22],9.52%
same,inhibition,[2]; [23],28.6%
same,inhibition,"[2]; single agent, at 5 µM",88.5%
same,inhibition,"[3]; BGB IC20 combo, at 0.005 µM",-13.9%
same,inhibition,"[3]; BGB IC40 combo, at 0.005 µM",-26.3%
same,inhibition,"[3]; BGB IC40 combo, at 0.05 µM",-14.6%
same,inhibition,[3]; at 0.5 µM,-16.3% (inactive)
same,inhibition,"[3]; cisplatin combo, at 0.05 µM",-20.5%
same,inhibition,"[3]; cisplatin combo, at 0.5 µM",-27.1%
same,inhibition,"[3]; cisplatin combo, at 5 µM",-5.82%
same,inhibition,[3]; [24],-16.1%
same,inhibition,[4]; at 0.5 µM,2.92% (inactive)
same,inhibition,[4]; [19],-16.9%
same,inhibition,[4]; [25],5.45%
same,inhibition,[4]; [26],-19.5%
same,inhibition,[5]; at 0.5 µM,-14.3% (inactive)
same,inhibition,[5]; [27],4.42%
same,inhibition,[5]; [28],66.4%
same,inhibition,[5]; [29],-18.4%
same,inhibition,[5]; [30],80.6%
same,inhibition,"[5]; single agent, at 5 µM",52.9%
same,inhibition,[6]; at 0.5 µM,-2.8% (inactive)
same,inhibition,[6]; [31],-24%
same,inhibition,[6]; [32],-3.06%
same,inhibition,[7]; at 0.5 µM,6.2% (inactive)
same,inhibition,[7]; [33],2.25%
same,inhibition,[7]; [34],17.7%
same,inhibition,[8]; at 0.5 µM,28.5% (inactive)
same,inhibition,[8]; [35],-6.38%
same,inhibition,[8]; [36],-4.25%
same,inhibition,[9]; at 0.5 µM,-5.31% (inactive)
same,inhibition,[9]; [25],-14.4%
same,inhibition,[9]; [26],-6.17%
same,inhibition,[10]; at 0.5 µM,29.3% (inactive)
same,inhibition,[10]; [37],21.8%
same,inhibition,[10]; [38],53.4%
same,inhibition,[10]; [39],36.8%
same,inhibition,[10]; [40],73.3%
same,inhibition,[11]; [41],103%
same,inhibition,[11]; at 0.5 µM,7.13% (inactive)
same,inhibition,[11]; [42],119%
same,inhibition,[12],-19% (inactive)
same,inhibition,[12]; [43],-17.5%
same,inhibition,[12]; [44],-30.9%
same,inhibition,[13]; at 0.5 µM,11% (inactive)
same,inhibition,[13]; [45],16.1%
same,inhibition,"[13]; cisplatin combination, at 5 µM",-105%
same,inhibition,[13]; [46],5.34%
same,inhibition,"[13]; single agent, at 5 µM",34.7%
same,inhibition,[14]; at 0.5 µM,4.28% (inactive)
same,inhibition,"[14]; cisplatin combo, at 5 µM",22.7%
same,inhibition,[14]; [47],-33.2%
same,inhibition,[14]; [25],-3.81%
same,inhibition,"[14]; single agent, at 5 µM",47.3%
same,inhibition,[15]; at 0.5 µM,79.7% (inactive)
same,inhibition,[15]; [22],73.9%
same,inhibition,[15]; [23],82.3%
same,inhibition,"[15]; single agent, at 0.05 µM",19%
same,inhibition,"[15]; single agent, at 5 µM",92.3%
